# Sampled rows, rich in hits. Any-hit rate of the full collection: about 4.8%.
# hgDAF-12 ag: agonists of H. glycines DAF-12 nuclear receptor. HEK293 GAL4-hgDAF12 UAS-luciferase reporter, agonist luminescence; normalized to butyrate control. activation, % at 6.8 µM. hit rate 1.8% among 370,000;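 active = activation above a cutoff set at the mean of all screened compounds plus 3 SD, cut at about 10% in these data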
# DAX1 inh-1: NR0B1 (DAX1) inhibition; P51843; HEK293 Gal4-DAX1 luciferase reporter, luminescence; inhibition, % at 6.75 µM; hit rate 0.99% among 340,000;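 active = inhibition above the mean over all tested compounds plus 3 SD, cut at about 4.2% in these data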;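 note: inhibition shows as a rise in luminescence from relieved DAX1 repression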
# Target sequence (P51843 207-470 limits assumed): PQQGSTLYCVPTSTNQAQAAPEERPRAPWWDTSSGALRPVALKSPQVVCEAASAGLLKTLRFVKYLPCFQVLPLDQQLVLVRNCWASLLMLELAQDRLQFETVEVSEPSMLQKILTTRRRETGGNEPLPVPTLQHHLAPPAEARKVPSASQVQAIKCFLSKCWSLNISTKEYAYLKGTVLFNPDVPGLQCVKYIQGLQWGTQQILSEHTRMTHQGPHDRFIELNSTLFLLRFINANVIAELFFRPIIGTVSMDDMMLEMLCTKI
# SMARCA2 activ: activators of SMARCA2 function. MG213 cells, MMTV-luciferase reporter, dexamethasone, overnight. AID 652017. activation, % at 9.1 µM. hit rate 1% among 370,000; in the data active = activation above about 7.8%
# ssDAF12 agonist: S. stercoralis DAF-12 activation, primary screen. hit rate 1% among 370,000. AID 652126. HEK293 ssDAF-12/GRIP1 lit1-tk-luc reporter, luminescence; % of 3 µM dafachronic acid response. activation, % at 6.8 µM;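 active = activation above the mean over all tested compounds plus 3 SD, cut at about 0.9% in these data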
# hcDAF-12 act: activators of H. contortus DAF-12 nuclear receptor. HEK293 hcDAF-12 lit1-tk-luc reporter, luminescence; 0% DMSO, 100% Δ7-dafachronic acid. activation, % at 6.8 µM. hit rate 1.4% among 370,000;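 active = activation above the mean of all tested compounds plus 3 SD, cut at about 5.5% in these data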
# DAX1 inh-2: inhibitors of DAX1 repression of SF-1 activated StAR promoter; HEK293T StAR-luciferase reporter, SF-1/DAX-1 repression relief; inhibition, % at 6.8 µM; hit rate 1.1% among 370,000;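 active = inhibition above the mean over all tested compounds plus 3 SD, cut at about 3.6% in these data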;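 note: higher inhibition means more luminescence from relief of DAX-1 repression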
# Hits are given with their value; 0 = inactive; - = no result shown.
SMILES,hgDAF-12 ag,DAX1 inh-1,SMARCA2 activ,ssDAF12 agonist,hcDAF-12 act,DAX1 inh-2
C/C(=N/NC(=O)CN1CCN(Cc2ccccc2Cl)CC1)c1cccc(O)c1,0,-,0,0,0,0
CN(C)/N=C/c1ccc(OS(=O)(=O)c2ccccc2)cc1,11,0,0,0,0,0
CC1CCCC(NC(=O)CSc2ncccc2C(=O)O)C1C (stereo not given),0,0,0,1.2,0,0
COc1ccc2nc(N3CCCC(C(=O)NCCc4ccc(OC)c(OC)c4)C3)sc2c1 (stereo not given),0,0,0,0,0,0
Cn1c(COc2ccc([N+](=O)[O-])cc2)nnc1SCC(=O)NCC1CCCO1 (stereo not given),0,0,0,1.0,0,0
O=C(Nc1ccc2c(c1)OCCO2)c1cncc(Br)c1,11.1,0,0,0,0,0
Cc1ccn2c(C(=O)c3ccc(Cl)cc3)cnc2c1,13,0,0,0,0,3.9
CCOC(=O)/C(=C/c1ccccc1)NC(=O)c1ccco1,0,4.9,0,0,0,0
O=[N+]([O-])c1ccc2[nH]c(=S)sc2c1,0,0,0,2.2,0,0
CCOC(=O)[C@@]12CCCC3=C1N(CCC3)C(=O)[C@H]2CC(=O)N1CCOCC1,0,-,0,0,0,0
C=CCCC(=O)N[C@H]1CC[C@@]23CCCN2C(=O)CCC[C@H]3[C@H]1C,0,-,-,0,0,-
COc1ccc(C2CC(c3ccccc3)=NN2S(=O)(=O)c2ccccc2)c(OC)c1 (stereo not given),0,0,0,0,0,0
COC(=O)[C@]12CCCCC=C1N(Cc1cccc3ccccc13)C(=O)[C@H](CC(=O)NCc1ccc(OC)c(OC)c1)C2,0,-,0,0,0,0
CCCCOC(=O)Nc1ccc2c(C)cc(=O)oc2c1,0,0,0,0,0,0
CC1Sc2ccc(C(=O)Nc3ccccc3OC(F)F)cc2NC1=O (stereo not given),0,0,0,0,0,4.3
O=C(Nc1nnc(/C=C/c2ccccc2)s1)c1ccco1,0,0,0,1.6,0,0
CCN(CC)C(=O)CSc1nnc(-c2ccc(C(C)(C)C)cc2)n1-c1ccc(Cl)cc1,0,-,0,0,0,0
CN(C)c1ccc(/C=C(/NC(=O)c2ccccc2)C(=O)N/N=C/c2ccc([N+](=O)[O-])c(O)c2)cc1,12,0,0,0,0,0
COc1cccc(CN2CCNC(=O)C2CC(=O)N(C)CCC2CCOCC2)c1OC (stereo not given),0,6.1,0,0,0,0
Cc1ccc(N2N=C(c3ccc(F)cc3)CC2c2ccco2)cc1 (stereo not given),0,5.1,0,0,0,0
COc1ccc(NC(=O)CSc2ncnc3sc(C)cc23)cc1,0,0,0,0,0,0
COc1ccc2c(c1)N=C(c1[nH]c3ccccc3c1CCN1C(=O)c3ccccc3C1=O)[C@]2(O)CCN1C(=O)c2ccccc2C1=O,0,-,-,0,0,-
c1ccc(Cn2c3ccccc3c3nnc(SCCN4CCCCC4)nc32)cc1,0,-,7.9,0,0,0
O=S(=O)(c1ccc(F)cc1)N1CCN(c2ccccn2)CC1,0,0,0,1.6,0,0
c1ccc(CSc2nnc(-c3cccs3)o2)cc1,0,0,0,0,0,0
SMILES,hgDAF-12 ag,DAX1 inh-1,SMARCA2 activ,ssDAF12 agonist,hcDAF-12 act,DAX1 inh-2
CC1(N2CCCCC2)C(=O)c2ccccc2C1=O,0,0,0,1.0,0,0
COC(=O)[C@@H](C)NC(=O)C(Cc1ccc2c(c1)OCO2)NC(C)=O (stereo not given in full),0,-,0,0,0,0
COc1ccc(NC(=O)Nc2cc(C)ccc2OC)cc1,0,0,0,0,0,0
Cc1ccccc1-c1nnc(-c2cccc3ccccc23)o1,0,0,0,0,0,0
O=C(Nc1ccccc1)OC1CCCCc2cccnc21 (stereo not given),0,0,0,1.7,0,0
COc1ccc(C2N(c3ccc(OC)cc3)C(=O)C3CCCN32)cc1 (stereo not given),0,5.3,0,0,0,0
O=C(O)c1cccc(NC(=S)NC(=O)c2ccncc2)c1,0,0,0,0,0,0
O=c1c(Br)c(N2CCCC2)cnn1-c1ccccc1,12,0,0,0,5.6,0
CC(C)[C@@H](NC(=O)OC(C)(C)C)c1cc(C(=O)c2c(-c3ccccc3)[nH]c3ccccc23)c(N)s1,0,-,0,0,0,0
Cc1cccc(C)c1N=C1NN=C(c2ccccc2F)CS1,0,0,0,0,0,0
COc1ccc(-n2nc(C(=O)NCC(=O)N3CCCCC3)c3ccccc3c2=O)cc1,0,0,0,0,0,0
Cc1ccccc1-c1nnc(SCC(=O)N2CCCC2)o1,11,0,0,0,0,0
Cn1c(=O)n(C)c2cc(NC(=O)CSc3nc4ccccc4c(=O)[nH]3)ccc21,0,4.7,0,0,0,0
O=c1cc(C=NNc2ccccc2)[nH]c(=O)[nH]1,0,4.9,0,0,0,0
Cc1ccc(-c2cc(C(=O)NN=Cc3cccc(OCc4ccccc4)c3)[nH]n2)cc1C,0,-,0,0,0,0
COc1ccc(Cc2c(-c3ccccc3)nc3c4ccccc4ccn23)c(C)c1,0,-,0,0,5.6,0
Cc1ccc(N=Nc2c(N)n(-c3ccccc3)[nH]c2=O)cc1,0,0,0,0,5.6,0
COc1ccc(-c2nc(CN3CCCCC3c3cccnc3)c(C)o2)c(F)c1 (stereo not given),11.9,0,0,0,0,0
CN(CCC1CCOCC1)C(=O)CC1C(=O)NCCN1CC1CCCCC1 (stereo not given),0,0,0,0,0,0
COc1ccc(CNCC#Cc2cccnc2)c(OC)c1,0,-,0,0,0,0
Cc1ccc(C(=O)NCCCc2ccccc2)s1,0,0,0,0,6.2,0
CCCCCCCCN1C(=O)[C@@H](CC(=O)NCc2ccc(C)o2)C[C@@]2(C(=O)OC)C1=C[C@H](COCc1ccccc1)O[C@@H]2C,0,-,0,0,0,0
COc1ccc(/C=N/Nc2nc(-c3cccnc3)nc3ccccc23)cc1OC,0,0,0,0,0,0
C=CCN(C(=O)c1csnn1)C(C(=O)NCc1ccc(F)cc1)c1ccc(F)cc1 (stereo not given),0,0,0,0,0,0
Cc1ccc2nc(N/N=C/c3ccco3)cc(C)c2c1,11,0,0,0,0,0
SMILES,hgDAF-12 ag,DAX1 inh-1,SMARCA2 activ,ssDAF12 agonist,hcDAF-12 act,DAX1 inh-2
COc1ccc(C(=O)C[n+]2ccc3c(c2)nc(Cc2ccccc2)n3C)cc1,0,-,0,0,0,0
COc1ccc(CNS(=O)(=O)/C=C/c2ccc(OC)cc2CNC(=O)OC(C)(C)C)cc1,0,-,0,0,0,0
CCC(=O)NNc1nc2c(F)cc(F)cc2s1,0,0,0,1.1,0,0
COC(=O)[C@]12C[C@H](CC(=O)NCCc3ccccc3OC)C(=O)N(Cc3ccccc3)C1=C[C@H](COCc1ccccc1)O[C@@H]2C,0,-,0,0,0,0
C[C@@H]1CCN(C2CC2)S(=O)(=O)c2c(cccc2N2CC[C@@H](N(C)C)C2)O1,0,-,0,0,0,0
Cc1ccc2c(c1)NC(=O)C(CC(=O)NCCN(C)C)O2 (stereo not given),0,0,0,0,0,0
Cc1cc(=O)[nH]c(SCc2ccccc2)n1,0,0,0,0,0,0
COC(=O)[C@]12C[C@H](CC(=O)N3CCCC3)C(=O)N(Cc3cccc4ccccc34)C1=C[C@H](COCc1ccccc1)O[C@@H]2C,0,-,0,0,0,0
CC(C)[C@H](N)C(=O)N[C@H](C(=O)N1CCC2CCN(S(=O)(=O)c3ccccc3)CC21)C(C)C (stereo not given in full),0,-,0,0,0,0

# Bioassay records as filed in PubChem BioAssay.
